Screen size: about 2,300 compounds; about 550 (24%) were called active. No rule for the calls is given here. Not all results are given here. Results with a measured potency or affinity are listed apart.

This test is described as follows: Vero E6 cell cytotoxicity, dose response, cytotoxicity control for non-replicating M. tuberculosis project, secondary assay (AID 492998). The conditions noted are these: series mostly up to 20 µM.
With `CCCOc1ccc(N2C(=O)CC(N3CCCC(C(=O)N4CCCC4)C3)C2=O)cc1` (configuration not stated), the call was inactive.

Regarding `COC(=O)CN(C#N)c1nc(SC)nc(N(C)C)n1`, the outcome was inactive.

With `CC(C)C[C@H]1CN=C(Nc2ccccc2)N1CCCC1CCCCC1`, the compound was called inactive.

Turning to `CCSc1nc(O)c(C2OC(=O)c3c2ccc(OC)c3OC)c(=O)n1-c1ccccc1` (configuration not stated), the compound was called inactive.

On to `CCOc1cccc2cc(C(=O)Nc3nccs3)c(=O)oc12`, for which the compound was classed as inactive.

In the case of `O=C(CN1CCC(NC(=O)c2cccc(F)c2)CC1)Nc1ccc(Br)cc1`, the result was inactive.

With `Cc1onc(-c2ccccc2)c1C(=O)Nc1nnc(COc2ccc(Cl)cc2)s1`, the outcome was inactive.

In the case of `CC(=O)N1N=C(c2ccccc2)OC1c1ccc([N+](=O)[O-])s1` (configuration not stated), the compound was classed as inactive.

`O=C(N/N=C/c1ccc(Br)s1)c1ccncc1`: the compound was classed as inactive.

`Cc1ccc(/C=N/NC(=O)c2ccncc2)s1`: the compound was classed as inactive.

For the compound `O=C(Nc1ccccc1)c1cc2ccccc2o1`, the outcome was inactive.

In the case of `CN(C)Cc1ccccc1Sc1ccc(Br)cc1`, the compound was called inactive.

For `CC(C)(NO)/C(=N\O)c1ccccc1`, the compound was called inactive.

Take `CCCOC(=O)c1ccc(-c2ccc(C=O)o2)cc1`: the call was inactive.

Consider `Cc1ccc2nc3c(c(N)c2c1)CCN3c1ccccc1`, for which the compound was called inactive.

With `C=C(C)C1Cc2c(C)nn(-c3nc(C)cc(C)n3)c2C1` (configuration not stated), the compound was classed as inactive.

Consider `CCc1nnc(N/N=C/c2ccc(-c3ccc([N+](=O)[O-])cc3)o2)n1N`, for which the result was inactive.

`Cc1cccc(NC(=O)COC(=O)c2cc3ccccc3oc2=O)c1`: the compound was called inactive.

`CCOc1cccc2cc(C(=O)NCc3ccccc3)c(=N)oc12`: the compound was called inactive.

As to `Cc1ccc(N=Nc2c(C)[nH]n(C(N)=S)c2=O)cc1C`, the compound was called inactive.

As to `O=C(c1ccc(-c2ccc([N+](=O)[O-])cc2)o1)N1CCN(S(=O)(=O)c2cccs2)CC1`, the outcome was inactive.

On to `COc1cccc(NC(=O)c2ccc(-c3ccc([N+](=O)[O-])cc3)o2)c1`, for which the result was inactive.

Turning to `COc1ccccc1C(=O)OCC(=O)Nc1ccc(Cl)cn1`, the compound was called inactive.

For the compound `CC(C)(C)NC(=O)c1ccc(NC(=O)c2ccccc2-c2ccccc2C(=O)O)cc1`, the compound was classed as inactive.

Take `CN1CCC(O)(c2ccc(Cl)cc2)C(C(=O)c2ccc(Cl)cc2)C1` (configuration not stated): the compound was called inactive.

With `O=C(Cn1cc([N+](=O)[O-])nc1[N+](=O)[O-])N1CCN(c2ccccc2)CC1`, the compound was classed as inactive.

With `Cc1nc(Cl)nc(N(C)c2ccccc2)c1[N+](=O)[O-]`, the compound was called inactive.

On to `N/C(=N/OC(=O)c1ccc(Cl)cc1)c1ncc([N+](=O)[O-])s1`, for which the result was inactive.

In the case of `Cc1nnc(NC(=O)c2ccc3ccccc3c2)o1`, the result was inactive.

As to `Cc1cc(C=C2C(=O)NC(=S)NC2=O)c(C)n1C1CCCC1`, the compound was called inactive.

For `CSc1nc2ccc(NC(=O)C3CC(=O)N(Cc4ccccc4)C3)cc2s1` (configuration not stated), the compound was called inactive.

For the compound `CC1CCN(CCc2nc3cc(NC(=O)COc4ccc(Cl)cc4)ccc3n2C)CC1`, the compound was classed as inactive.

As to `NC(=S)n1[nH]c(-c2ccc([N+](=O)[O-])cc2)c(N=Nc2ccc(O)cc2)c1=O`, the compound was called inactive.

Turning to `COC(=O)c1ccc(CSc2nnc(-c3ccncc3)o2)o1`, the compound was classed as inactive.

For `CCOC(=O)COc1ccc(/C=C2\NC(=S)N(CC)C2=O)cc1`, the call was inactive.

For `FC(F)(F)c1ccc(NCCc2ccccc2)nc1`, the result was inactive.

As for `O=C(COc1ccc(F)cc1)N/N=C/c1cccc2cccnc12`, the call was inactive.

`O=C1/C(=C/c2cccs2)COc2ccccc21`: the result was inactive.

Consider `Brc1ccc(OCCCCN2CCCCC2)cc1`, for which the compound was classed as inactive.

`Cc1occc1C(=O)N/N=C/C(Br)=C\c1ccccc1`: the call was inactive.

As for `O=C(CN1CCCCC1)Nc1nnc(-c2ccc([N+](=O)[O-])cc2)s1`, the compound was called inactive.

For the compound `N#Cc1nc(-c2cccs2)oc1NCCc1ccccc1`, the compound was called inactive.

In the case of `COc1cc(N=c2ssnc2Cl)cc(OC)c1OC`, the outcome was inactive.

For `O=C1Nc2cc(C(=O)NCCCN3CCOCC3)ccc2S/C1=C/c1cccc(Cl)c1`, the compound was classed as inactive.

Turning to `N=c1n(CCN2CCCCC2)c2ccccc2n1CC(=O)c1ccc(Cl)c(Cl)c1`, the call was inactive.

As for `COCCOC(=O)c1c(C)oc2ccc(OC(=O)c3ccco3)cc12`, the compound was classed as inactive.

For `O=C(Nc1ncc(Cc2ccccc2)s1)C1=NCCN1`, the outcome was inactive.

For the compound `OCC#CCSc1nnc(-c2ccc(Br)cc2)o1`, the result was inactive.

For `CCN(CC)c1ccc2c(c1)oc(=O)c1c(Cl)cc(=O)oc12`, the result was inactive.

In the case of `CN(CCOCCOc1ccc(F)cc1)Cc1ccccc1`, the compound was called inactive.

Take `CCCCOC(=O)Cn1c(-c2ccccc2)nc2ccccc2c1=O`: the compound was called inactive.

Turning to `CCOC(=O)c1cc(-c2csc(COc3ccc(Cl)cc3)n2)on1`, the call was inactive.

On to `NC(=O)C1CCN(C2CC(=O)NC2=O)CC1` (configuration not stated), for which the compound was classed as inactive.

For `CCC(C)n1c(=S)[nH]c2ccccc2c1=O` (configuration not stated), the compound was called inactive.

As to `Nc1ccc2nc3c(c(Cl)c2c1)CCCC3`, the result was inactive.

As to `O=C(CCSc1nnc(-c2ccncc2)o1)Nc1ccc(Cl)cc1`, the outcome was inactive.

Take `CCC1(O)CC(c2ccccc2)=NN1C(=O)c1ccccc1F` (configuration not stated): the compound was called inactive.

Turning to `CCOC(=O)C(C)(C)n1nnc(-c2ccc([N+](=O)[O-])cc2)n1`, the compound was classed as inactive.

Turning to `Cc1cc(=O)n2cccc(O)c2n1`, the outcome was inactive.

For the compound `O=C(NNc1nc2cc3c(cc2s1)OCCO3)c1ccccc1`, the compound was classed as inactive.

Take `C/C(CC(=O)Nc1ccc(N(C)C)cc1)=N\NC(=O)c1ccncc1`: the compound was classed as inactive.

With `NC(=O)c1cccnc1Nc1cccc(F)c1`, the outcome was inactive.

With `CN(C)CCCn1c(=O)n(C2CCCCC2)c(=O)c2c3c(sc21)CCCCC3`, the result was inactive.

With `CN(C)CCNc1c2c(c(C#N)c3nc4ccccc4n13)CCCC2`, the result was inactive.

Consider `COc1cc(/C=N/Nc2ccc(Cl)c(C(=O)O)c2)ccc1OC(=O)c1cccs1`, for which the outcome was inactive.

With `CC1=NN(C(=O)c2csc(C)c2C)C(O)(C(F)(F)F)C1` (configuration not stated), the compound was classed as inactive.

Regarding `O=C(CCc1ccccc1F)N1CCN(c2ccccc2)CC1`, the compound was called inactive.

Consider `Cc1cc(/C=N\NC(=O)c2cccs2)c(C)n1-c1ccc2ncccc2c1`, for which the outcome was inactive.

As to `O=c1cc(-c2ccccc2Cl)oc2c([N+](=O)[O-])c(O)cc(O)c12`, the outcome was inactive.

As for `O=C(CCc1ccccc1)NC1C2CC3CC(C2)CC1C3` (configuration not stated), the outcome was inactive.

Consider `CC1CCN(C(=O)COC(=O)c2cc3ccccc3cc2O)CC1`, for which the result was inactive.

For the compound `C/C(=N\NC(=O)c1ccncc1)c1cc2ccccc2oc1=O`, the outcome was inactive.

Take `C/C(=N/NC(=O)c1cccc(C)c1)c1c(O)cc(C)oc1=O`: the result was inactive.

Take `C/C(=N\NC(=O)c1cccc(Cl)c1)C1C(=O)c2ccccc2C1=O`: the compound was called inactive.

Regarding `O=C(NC(=S)NCCc1ccccc1)c1ccccc1`, the result was inactive.

With `O=C1/C(=C/C=C/c2ccccc2)Oc2c1ccc(O)c2CN1CCN(CCO)CC1`, the outcome was inactive.

`O=C(COC(=O)C1CC2C=CC1C2)Nc1ccccc1` (configuration not stated): the compound was called inactive.

Take `COC(=O)c1cc2c(ccc3ccccc32)oc1=O`: the compound was classed as inactive.

Turning to `COc1ccc(-c2cc(=O)oc(-c3cccc(C)c3)n2)cc1`, the outcome was inactive.

For `Cc1nn(-c2ccccc2)nc1C(=O)c1c(C)[nH]n(-c2ccccc2)c1=O`, the compound was called inactive.

Take `O=C(OCc1c(Cl)cccc1Cl)c1ccccn1`: the compound was called inactive.

In the case of `CCOC(=O)c1ccc(COC(=O)c2cc3ccccc3oc2=O)o1`, the result was inactive.

Consider `CC(=O)NCCOC(=O)Nc1sc(=S)n(C)c1C`, for which the result was inactive.

Take `CC1CCN(C(=O)C2COc3ccccc3O2)CC1` (configuration not stated): the compound was classed as inactive.

In the case of `Cc1csc(=Nc2cccnc2)n1CC1CCCCC1`, the result was inactive.

With `CNC(=O)COC(=O)c1ccc(-c2nc3ccccc3s2)s1`, the outcome was inactive.

Turning to `CC(C)N1CCc2c(sc(NC(=O)CCS(=O)(=O)c3ccccc3)c2C#N)C1`, the compound was called inactive.

For `COCCCC1CCN(Cc2nc(-c3ccccc3)no2)CC1`, the result was inactive.

For `CC(C)(C)c1ccc(S(=O)(=O)NNC(=O)c2cc3ccccc3[nH]2)cc1`, the compound was classed as inactive.

Regarding `CC(C)(C)CC(=O)NC(=S)NCc1ccco1`, the compound was classed as inactive.

Turning to `CCOC(=O)COc1cc(N)c(Cl)cc1Cl`, the call was inactive.

`CCn1cc(C(=O)NC(C)C23CC4CC(CC(C4)C2)C3)cn1` (configuration not stated): the result was inactive.

On to `Cc1ccc(S(=O)(=O)N2CCC(C(=O)OCc3ccccc3)CC2)cc1C`, for which the outcome was inactive.

On to `COc1ccc2c([N+](=O)[O-])c(N3CCCC3)[nH]c2c1`, for which the outcome was inactive.

For `Cc1ccc(OCCCCn2ccnc2)c([N+](=O)[O-])c1`, the call was inactive.

Turning to `Clc1cccc(-c2ccc(CNCc3ccccn3)o2)c1`, the outcome was inactive.

As for `Clc1ccc(-c2ccc(CNCc3ccccn3)o2)cc1`, the result was inactive.

In the case of `Fc1ccc(-c2ccc(CNCc3ccccn3)o2)cc1Cl`, the compound was called inactive.

As to `CCCc1cc(NCCCn2ccnc2)n2nc(C)c(-c3ccccc3)c2n1`, the call was inactive.

On to `O=C(Oc1ccccc1)c1cc2ccccc2o1`, for which the compound was called inactive.

For `Cc1cc(C(=O)NNc2ccc(Cl)cc2)no1`, the result was inactive.

As for `COc1cccc(C(=O)C2CCCN(CC3=Cc4cc(OC)ccc4OC3)C2)c1` (configuration not stated), the compound was called inactive.

As to `N/C(=N\OC(=O)c1cccs1)c1ccccc1`, the result was inactive.

In the case of `C=CCN(CC=C)C(=O)Cc1ccc(F)cc1`, the compound was called inactive.

Regarding `O=[N+]([O-])c1ccc(Nc2ccccc2O)c2nonc12`, the compound was classed as inactive.

As for `Cc1ccc2[nH]c(C)c(CCNC(=O)c3cc4cc([N+](=O)[O-])ccc4oc3=O)c2c1`, the compound was called inactive.

Regarding `CC(NC(=O)c1cc2cc(Br)ccc2oc1=N)c1ccccc1` (configuration not stated), the outcome was inactive.

For `CCOCCOC(=O)COc1ccc2c(-c3ccccc3)cc(=O)oc2c1`, the compound was classed as inactive.

Take `CC1=NN(C(=O)c2ccc(C)o2)C(O)(c2ccccc2)C1` (configuration not stated): the compound was called inactive.

For `O=C(NC1CCCC1)c1nc2c(nnn2Cc2cccc(Cl)c2)c(=O)[nH]1`, the outcome was inactive.

For `N=c1oc2ccccc2cc1C(=O)NC1CCCCCC1`, the outcome was inactive.

Take `CC(=O)c1ccc(-n2cc(-c3ccc(C(C)(C)C)cc3)[n+]3c2SCCC3)cc1`: the compound was classed as inactive.

For the compound `O=C(NCC(c1cccs1)N1CCOCC1)c1cc([N+](=O)[O-])cc([N+](=O)[O-])c1` (configuration not stated), the compound was called inactive.

`COc1ccc([N+](=O)[O-])c(S(=O)(=O)c2ccc(Cl)cc2)n1`: the outcome was inactive.

As for `COC(=O)CCCCCN1C(=O)/C(=C\c2ccncc2)SC1=S`, the result was inactive.

As for `COc1ccc(-c2noc(-c3cc4ccccc4oc3=O)n2)cc1`, the compound was classed as inactive.

`CCN(CC)c1ccc2cc(C(=O)NCc3ccc(F)cc3)c(=N)oc2c1`: the call was inactive.
